Measurements: the supplement of paper PMC6555819

What was measured:
Test in all cases: PBM binding z-score (relative to random genomic background probes); higher = stronger binding; sequences stand for … in GC…GCGATTGACAGCGTAGAATGAAGG
[1] = tested on: FXR:RXRa (NR concentration 270 nM, RXRa partner concentration 90 nM)
Outline: (§1)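 Ligand-free nuclear receptor dimers were applied to custom Agilent 4×180K protein-binding microarrays whose double-stranded probes carried direct-repeat seeds, single-nucleotide variants, half-site ablations and random human genomic background sequences in 34-nt variable regions. Incubation lasted 1 h. Binding z-scores were computed against the random background probes from regression-normalized fluorescence.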

[2] = tested on: LXRa:RXRa (NR concentration 270 nM, RXRa partner concentration 90 nM)
Outline: as §1

[3] = tested on: LXRa homodimer (NR concentration 270 nM)
Outline: as §1

[4] = tested on: LXRb:RXRa (NR concentration 270 nM, RXRa partner concentration 90 nM)
Outline: as §1

[5] = tested on: LXRb homodimer (NR concentration 270 nM)
Outline: as §1

[6] = tested on: PPARa:RXRa (NR concentration 270 nM, RXRa partner concentration 90 nM)
Outline: as §1

[7] = tested on: PPARg:RXRa (NR concentration 180 nM, RXRa partner concentration 90 nM)
Outline: as §1

[8] = tested on: PPARg:RXRa 270nM:90nM, anti-RXR (NR concentration 270 nM, RXRa partner concentration 90 nM)
Outline: as §1

[9] = tested on: PPARg:RXRa 30nM:10nM, anti-RXR (NR concentration 30 nM, RXRa partner concentration 10 nM)
Outline: as §1

[10] = tested on: PPARg:RXRa 90nM:30nM, anti-RXR (NR concentration 90 nM, RXRa partner concentration 30 nM)
Outline: as §1

Sequence	PBM binding z-score [1]	PBM binding z-score [2]	PBM binding z-score [3]	PBM binding z-score [4]	PBM binding z-score [5]	PBM binding z-score [6]	PBM binding z-score [7]	PBM binding z-score [8]	PBM binding z-score [9]	PBM binding z-score [10]
CGAACCAGGTCAAAGGACAGTGAAAGGCGACGTA	5.18	3.73	0.284	2.63	-0.254	5.27	7.61	7.03	4.9	6.76
AGTCAAAGTTGATCTAGGTAACGTAAGATATGCT	-0.0957	-0.391	-0.431	-0.102	-0.616	0.713	1.39	1.2	0.421	0.958
CGAACCAGGTCACCAGGACAGTGAAGAGGTTGGA	5.33	3.4	0.19	2.53	-0.432	4.96	6.6	5.66	2.44	4.73
CGAAGTAGGTCACCAGGACAGTGAAGAGGTTGGA	3.65	2.69	0.0752	2.07	-0.257	5.34	8.79	7.35	4.81	7.02
ATCGAAAGGTCGACGAGGTGAGTATGCACCGTTT	4.61	3.13	-0.377	2.5	0.258	4.53	2.51	3.05	0.831	1.92
CGAACTAGGTCACCAGGACAGTAAAGAGGTTGGA	4.28	2.44	0.233	1.93	0.13	5.1	9.15	7.03	4.73	6.51
CAATCTAGGTCACGAAAGGTCAAAGTCGAATGAC	7.83	8.36	8	7.57	3.05	6.84	10.7	8.68	7.62	9.02
TTACCGAGGTGAAAGGTCGTTGATGCACGCCTTG	3.99	3.64	0.332	3.53	-0.52	5.85	9.29	8.26	7.84	9.2
TTACCAAGGTGAAAGGTCGTTGAGGCACGCCTTG	3.79	3.61	0.199	2.74	-0.545	5.53	9.39	8.28	7.31	9.21
GATACAGGGTCAGCTAGAGGGCAGAGTATGGAAA	4.97	3.61	0.31	3.04	-0.0711	4.5	4.11	3.6	0.823	2.38
CGAACTAGGTCACCAGGGCAGTGAAGAGGTTGGA	3.67	2.48	0.0109	1.52	-0.639	5.2	8.69	6.86	4.52	6.42
ACTAGCAGGCCAAGAGTCACTCAAGATTAGTCCG	0.0217	-0.0111	-0.373	-0.29	-0.882	1.46	2.56	4.08	2.06	3.48
GCTGCTAGGTCAACTGATGGTCAGCTAAAGCTCG	4.31	3.05	0.34	2.04	-0.115	3.63	2.88	3.35	0.939	2.08
CAAACTAGGTCACAGAGGTCAACGTCCGTGCGTA	7.51	6.49	6.37	5.93	1.62	6.75	10.3	8.36	6.69	8.46
CCTACGGGGCCAAGGTCATTGATCAGTCAAAGCA	3.57	3.06	0.732	2.94	-0.542	3.79	2.83	3.73	1.3	2.88
ATATGTAGGTTAGGGACATTCAGAAAGTAGGGAA	0.703	0.638	0.29	0.442	0.526	2.39	3.98	2.82	1.2	2.33
CGACCTAGGTCACCAGGACAGTGAAGAGGTTGGA	4.89	2.91	-0.161	2.09	-0.881	4.22	5.25	4.5	1.21	3.13
CGTACTAGGTCAAAGGACAGTGAAAGGCGACGTA	3.86	2.77	0.17	1.89	-0.0877	4.83	9.74	7.95	8.11	9.06
CCTCGGAGGTCAGAAGGTCAGAGCTGTCCGCTTT	5.84	4.89	1.19	3.83	0.259	4.92	3.38	5.24	1.27	3.92
GGAACGAGGGCATTCGAGTTGATAGCATGGCGAT	1.35	1.46	-0.481	-0.0953	-0.345	1.38	0.867	0.479	-0.23	-0.0469
CGTCTAAGTTCAAGGTAACGTAACAGAAAGCAGC	4.08	3.47	1.01	2.01	0.51	3.18	1.39	2.11	0.885	1.69
ATATATAGGTTAGGGTCATTCAGAAAGTAGGGAA	5.26	4.34	1.79	4.71	2.26	5.6	8.16	6.57	4.73	6.58
CGAACTAGCTCAAGGACAGTGAATCTCCGCACGC	0.148	-0.503	0.172	-0.398	-0.571	-0.568	0.277	-0.53	-0.374	-0.661
CAAACTAGGTCACGAGGTCAAAGTCCGCTTCCCG	7.24	6	5.08	5.41	1.09	6.85		8.27	7.29	8.74
ATATGTAGGTTAGGGTCATTAAGAAAGTAGGGAA	4.6	3.41	1.04	4.44	1.52	5.58	7.9	6.59	4.1	6.14

Sequence	PBM binding z-score [1]	PBM binding z-score [2]	PBM binding z-score [3]	PBM binding z-score [4]	PBM binding z-score [5]	PBM binding z-score [6]	PBM binding z-score [7]	PBM binding z-score [8]	PBM binding z-score [9]	PBM binding z-score [10]
ACTAGTAGGCCAAGGGTCACTCAAGATTAGTCCG	2.69	2.91	0.417	2.98	0.0422	5.64		9.26	10.9	10.4
ATATGTAGGTTAGGGCCATTCAGAAAGTAGGGAA	0.671	0.708	0.2	0.722	0.503	2.71	3.6	3.2	1.06	2.58
TATACTGGGTCAAAGGCCAGAGTACGAATGTCGA	4.05	3.73	1.34	2.81	1.32	5.52		8.98	8.63	10.2
ATATGTAGGTTAGGGGCATTCAGAAAGTAGGGAA	1.64	1.47	0.824	3.01	2.52	3.8	5.77	5.21	2.78	4.77
CAATCTAGGTCACAGAGGTCAAAGTCCGTGCGTA	7.18	7.04	7.96	6.3	2.8	6.7		8.69	7.34	9.13
CGTCCAAGGTCAAGGGCAGTGAAAGAGACTCGAA	7.12	4.83	0.283	3.68	0.0141	5.93	5.48	5.38	1.76	4.07
TAGCCTAGGTCAAGCGGGCCAGTATAGTGTCGGC	4.12	3.15	0.0899	1.78	-0.385	3.62	2.12	2.59	0.103	1.32
AGTCAAAGTTCAGGACGAGATAACGTAAAGCACG	3.4	3.72	1.12	1.81	0.41	3.28		4.8	2.31	3.71
TTATCAAGGTGAAAGGTCGTTGATGCACGCCTTG	3.92	3.41	0.476	2.84	0.104	5.86		9.22	9.21	11
CCTAGCAGGCGAGGGTCACTCAAGCATTTCGCTT	1.72	1.44	-0.428	1.56	-1.08	2.63	0.461	1.58	-0.298	1.34
CCTAGTTGGCCAAGGTCACACACGCTATAGGTAC	3.78	3.61	1.6	3.73	0.597	3.8	2.42	2.88	0.959	1.94
CGTCAAAGTTCAAGGTTACGTAACAGAAAGCAGC	6.96	5.9	2.46	4.07	1.18	5.3	4.97	5.43	2.35	4.26
ATCTCTAGGTTAAAGTTCAGTGAATCCCGAGGAT	2.96	3.76	3.34	2.61	1.62	5.59		8.62	8.86	9.27
CCTAGTTGGTCAGGAGGTCACATACCGGATATGA	3.32	3.13	1.66	3.16	0.594	3.7	3.11	3.14	1.32	2.95
TCTGCTAGGTCAGGTGGTCAGCTAACGAGCTGCC	1.39	0.774	-0.474	0.66	0.161	1.89	1.01	2.36	1.38	1.98
CGTCGGAGGACAACAGGAGGTCAGAGCTGCCAGA	1.46	2.29	2.3	1.48	-0.649	1.98	0.434	0.482	-0.532	0.226
CCTACTGGGCCAAGGTCATTGCTCAGTCAAAGCA	3.09	3.01	0.828	2.83	-0.46	3.63	3.88	4.33	1.07	3.55
TTACCAAGGTAAAAGGTCGTTGATGCACGCCTTG	2.52	2.49	0.274	2.25	0.0385	4.46		6.8	5.65	6.87
CCTCCAAGGTCATAGGAGGTCAGTGAAGACAGAT	7.3	7.45	4.84	6.24	0.899	5.85		5.88	2.47	4.29
ACTTACGGGTCAACGAAGTTATAGCACGCGTATA	6.23	4.01	0.164	3.62	0.73	5.47		4.81	1.85	3.63
CTAACTAGGTCAAAGGACAGTGAAAGGCGACGTA	3.68	2.75	0.132	1.85	-0.0221	5.86	10.8	9.18	9.63	10.2
CCTTACGGGTCAGGAGGTTATAGCACGACGAGCG	4.11	3	0.272	2.52	-0.12	4.49		4.07	1.19	2.57
CAAACTAGGTCACAGAGGTTAAAGTCCGTGCGTA	5.89	5.17	3.01	4.28	0.562	6.05	9.43	7.64	5.91	7.56
GATACAGGGTCAGCTTGAGGCCAGAGTATGGAAA	4.2	2.37	-0.58	2.03	-0.747	3.98	2.71	2.81	0.493	1.56
CCTGCTAGGTCAAGGGTCAGCTAAAGCAGCTCGC	6.02	4.62	0.429	3.85	-0.198	5.91		8.48	7.78	9.4
